About 2,000 (36%) of roughly 5,500 compounds were called active. Another 18% or so got no clear call; they are omitted. No stated cut-off is given here; in the data, active means normalized growth mostly below about 0.91 (no sharp cut-off); inconclusive means no clear call, values can overlap the other calls; inactive means mostly above about 0.92. The list shows a part of the results.
Test: chemical genetic growth profiling, strain panel (AID 1159580);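 further: tested at 20 µM; growth read once vehicle control cultures reached saturation at 30 °C; 1 = growth at the plate median or of vehicle wells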
Conditions: growth OD

Measured: normalized growth

Oc1c(Cl)cc(Cl)c2cccnc12
active: S. cerevisiae deletion strains, locus YJR066W, strain TOR1, stronger effect = lower value -0.00116 | S. cerevisiae deletion strains, locus YJR075W, strain HOC1, stronger effect = lower value 0.0672 | S. cerevisiae deletion strains, locus YKL009W, strain mrt4, stronger effect = lower value 0.092 | S. cerevisiae deletion strains, locus YKL068W, stronger effect = lower value 0.0598 | S. cerevisiae deletion strains, locus YKL085W, strain MDH1 (second series), stronger effect = lower value 0.057 | S. cerevisiae deletion strains, locus YKL085W, strain MDH1, stronger effect = lower value 0.057 | S. cerevisiae deletion strains, locus YKL160W, strain elf1, stronger effect = lower value 0.067 | S. cerevisiae deletion strains, locus YKL190W, strain CNB1, stronger effect = lower value 0.0458 | S. cerevisiae deletion strains, locus YKR001C, strain vps1, stronger effect = lower value 0.0676 | S. cerevisiae deletion strains, locus YKR026C, strain gcn3, stronger effect = lower value 0.0676 | S. cerevisiae deletion strains, locus YKR091W, strain srl3, stronger effect = lower value 0.0658 | S. cerevisiae deletion strains, locus YLL001W, strain dnm1, stronger effect = lower value 0.0628 | S. cerevisiae deletion strains, locus YLL026W, stronger effect = lower value 0.0652 | S. cerevisiae deletion strains, locus YLL041C, strain sdh2, stronger effect = lower value 0.0595 | S. cerevisiae deletion strains, locus YLR027C, strain aat2, stronger effect = lower value 0.0596 | S. cerevisiae deletion strains, locus YLR039C, strain RIC1, stronger effect = lower value 0.0746 | S. cerevisiae deletion strains, locus YLR058C, strain SHM2, stronger effect = lower value 0.0468 | S. cerevisiae deletion strains, locus YLR102C, strain apc9, stronger effect = lower value 0.0634 | S. cerevisiae deletion strains, locus YLR113W, strain HOG1, stronger effect = lower value 0.152 | S. cerevisiae deletion strains, locus YLR221C, strain rsa3, stronger effect = lower value 0.0659 | S. cerevisiae deletion strains, locus YLR258W, strain gsy2, stronger effect = lower value 0.0626 | S. cerevisiae deletion strains, locus YLR262C, strain YPT6 (second series), stronger effect = lower value 0.0862 | S. cerevisiae deletion strains, locus YLR262C, strain YPT6, stronger effect = lower value 0.0908 | S. cerevisiae deletion strains, locus YLR268W, strain sec22, stronger effect = lower value 0.0715 | S. cerevisiae deletion strains, locus YLR320W, strain mms22, stronger effect = lower value 0.0895 | S. cerevisiae deletion strains, locus YLR330W, strain CHS5, stronger effect = lower value 0.0519 | S. cerevisiae deletion strains, locus YLR342W, strain FKS1 (second series), stronger effect = lower value 0.0706 | S. cerevisiae deletion strains, locus YLR342W, strain FKS1, stronger effect = lower value 0.068 | S. cerevisiae deletion strains, locus YLR357W, strain rsc2, stronger effect = lower value 0.116 | S. cerevisiae deletion strains, locus YLR370C, strain arc18, stronger effect = lower value 0.0682 | S. cerevisiae deletion strains, locus YLR371W, strain rom2, stronger effect = lower value 0.0693 | S. cerevisiae deletion strains, locus YLR384C, strain iki3, stronger effect = lower value 0.0654 | S. cerevisiae deletion strains, locus YLR418C, strain cdc73, stronger effect = lower value 0.106 | S. cerevisiae deletion strains, locus YML016C, strain PPZ1, stronger effect = lower value 0.0467 | S. cerevisiae deletion strains, locus YML032C, strain rad52, stronger effect = lower value 0.0695 | S. cerevisiae deletion strains, locus YML120C, strain ndi1, stronger effect = lower value 0.0608 | S. cerevisiae deletion strains, locus YML124C, strain tub3, stronger effect = lower value 0.0633 | S. cerevisiae deletion strains, locus YMR058W, strain fet3, stronger effect = lower value 0.0638 | S. cerevisiae deletion strains, locus YMR078C, strain ctf18, stronger effect = lower value 0.0725 | S. cerevisiae deletion strains, locus YMR125W, strain sto1, stronger effect = lower value 0.0693 | S. cerevisiae deletion strains, locus YMR129W, stronger effect = lower value 0.0704 | S. cerevisiae deletion strains, locus YMR205C, strain PFK2, stronger effect = lower value 0.087 | S. cerevisiae deletion strains, locus YMR223W, strain ubp8, stronger effect = lower value 0.0733 | S. cerevisiae deletion strains, locus YMR231W, strain pep5, stronger effect = lower value 0.0731 | S. cerevisiae deletion strains, locus YMR263W, strain SAP30, stronger effect = lower value 0.057 | S. cerevisiae deletion strains, locus YMR307W, strain GAS1, stronger effect = lower value 0.101 | S. cerevisiae deletion strains, locus YNL067W, strain RPL9B, stronger effect = lower value 0.0516 | S. cerevisiae deletion strains, locus YNL071W, strain lat1, stronger effect = lower value 0.0698 | S. cerevisiae deletion strains, locus YNL128W, strain TEP1, stronger effect = lower value 0.0643 | S. cerevisiae deletion strains, locus YNL153C, strain GIM3, stronger effect = lower value 0.0512 | S. cerevisiae deletion strains, locus YNL183C, strain NPR1, stronger effect = lower value -0.00339 | S. cerevisiae deletion strains, locus YNL209W, strain ssb2, stronger effect = lower value 0.0648 | S. cerevisiae deletion strains, locus YNL233W, strain BNI4, stronger effect = lower value 0.0545 | S. cerevisiae deletion strains, locus YNL248C, strain rpa49, stronger effect = lower value 0.0607 | S. cerevisiae deletion strains, locus YNL250W, strain rad50, stronger effect = lower value 0.0707 | S. cerevisiae deletion strains, locus YNL271C, strain bni1, stronger effect = lower value 0.0672 | S. cerevisiae deletion strains, locus YNL298W, strain CLA4, stronger effect = lower value 0.0667 | S. cerevisiae deletion strains, locus YNL307C, strain MCK1, stronger effect = lower value 0.0744 | S. cerevisiae deletion strains, locus YNL322C, strain KRE1 (second series), stronger effect = lower value 0.0728 | S. cerevisiae deletion strains, locus YNL322C, strain KRE1, stronger effect = lower value 0.0468 | S. cerevisiae deletion strains, locus YNR049C, strain mso1, stronger effect = lower value 0.0631 | S. cerevisiae deletion strains, locus YNR052C, strain pop2, stronger effect = lower value 0.0629 | S. cerevisiae deletion strains, locus YOL006C, strain TOP1, stronger effect = lower value 0.108 | S. cerevisiae deletion strains, locus YOL147C, strain pex11, stronger effect = lower value 0.0586 | S. cerevisiae deletion strains, locus YOR001W, strain rrp6, stronger effect = lower value 0.072 | S. cerevisiae deletion strains, locus YOR061W, strain CKA2, stronger effect = lower value 0.045 | S. cerevisiae deletion strains, locus YOR069W, strain VPS5, stronger effect = lower value 0.046 | S. cerevisiae deletion strains, locus YOR070C, strain gyp1, stronger effect = lower value 0.0611 | S. cerevisiae deletion strains, locus YOR080W, strain dia2, stronger effect = lower value 0.0794 | S. cerevisiae deletion strains, locus YOR083W, strain WHI5, stronger effect = lower value 0.0648 | S. cerevisiae deletion strains, locus YOR106W, strain vam3, stronger effect = lower value 0.0647 | S. cerevisiae deletion strains, locus YOR136W, strain idh2, stronger effect = lower value 0.0779 | S. cerevisiae deletion strains, locus YOR144C, strain elg1, stronger effect = lower value 0.0585 | S. cerevisiae deletion strains, locus YOR184W, strain ser1, stronger effect = lower value 0.0845 | S. cerevisiae deletion strains, locus YOR231W, strain MKK1, stronger effect = lower value 0.105 | S. cerevisiae deletion strains, locus YOR265W, strain rbl2, stronger effect = lower value 0.0654 | S. cerevisiae deletion strains, locus YOR270C, strain vph1, stronger effect = lower value 0.0804 | S. cerevisiae deletion strains, locus YOR290C, strain snf2, stronger effect = lower value 0.062 | S. cerevisiae deletion strains, locus YOR316C, strain cot1, stronger effect = lower value 0.0632 | S. cerevisiae deletion strains, locus YPL051W, strain arl3, stronger effect = lower value 0.0645 | S. cerevisiae deletion strains, locus YPL055C, strain LGE1, stronger effect = lower value 0.0675 | S. cerevisiae deletion strains, locus YPL078C, strain atp4, stronger effect = lower value 0.0648 | S. cerevisiae deletion strains, locus YPL106C, strain sse1, stronger effect = lower value 0.0892 | S. cerevisiae deletion strains, locus YPL240C, strain hsp82, stronger effect = lower value 0.0586 | S. cerevisiae deletion strains, locus YPL241C, strain CIN2, stronger effect = lower value 0.0475 | S. cerevisiae deletion strains, locus YPL256C, strain CLN2, stronger effect = lower value 0.126 | S. cerevisiae deletion strains, locus YPR119W, strain clb2, stronger effect = lower value 0.0705 | S. cerevisiae deletion strains, locus YPR141C, strain kar3, stronger effect = lower value 0.0755 | S. cerevisiae deletion strains, locus YPR163C, strain tif3, stronger effect = lower value 0.074 | S. cerevisiae deletion strains, locus YPR167C, strain met16, stronger effect = lower value 0.0659 | S. cerevisiae deletion strains, strain wtn01, stronger effect = lower value 0.0707 | S. cerevisiae strains, strain wild type, stronger effect = lower value 0.0471
